Data published in PubChem BioAssay (NCATS).
Records with an inconclusive call do not appear. Active and inactive are the calls of the source. Calls follow the shape of the dose curve; as a rule, active = well fitted curve in the direction sought with a large enough effect; inconclusive = small, poorly fitted or top-dose-only effect, or another doubt; inactive = no such curve, though single readings can be large; an effect the other way counts as inactive or inconclusive.

Assays:
[1] = Quantitative High-Throughput drug screen in 47 multiple myeloma cell lines against the NCATS MIPE library collection: KMM1_JCRB cell viability assay (AID 1918960); also: nearly all actives have a fitted effect of over 30% in size
Outline: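 Each line was plated at 500 cells/well and treated 48 h with library drugs. Viability came from CellTiter-Glo luminescence relative to DMSO and cell-free medium controls.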

[2] = Quantitative High-Throughput drug screen in 47 multiple myeloma cell lines against the NCATS MIPE library collection: Karpas417_ECACC cell viability assay (AID 1918961); settings: Karpas417 myeloma viability, CellTiter-Glo ATP luminescence, 48 h; viability (% of DMSO): at 45.8 µM (top of the series)
Outline: (§1)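 Luminescent ATP measurement with CellTiter-Glo gives viability, scaled between DMSO-only wells (100%) and media-only wells (0%). Cells, 500 per well, faced library compounds for 48 hours at 37C.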

[3] = Quantitative High-Throughput drug screen in 47 multiple myeloma cell lines against the NCATS MIPE library collection: KHM11_PLB cell viability assay (AID 1918962); also: nearly all actives have a fitted effect of over 35% in size
Outline: (§2)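 qHTS of the MIPE 4.0 collection: 500 myeloma cells/well, 48 h drug exposure at 37C in 5% CO2, then CellTiter-Glo for 5 min at room temperature before luminescence reading.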

[4] = Quantitative High-Throughput drug screen in 47 multiple myeloma cell lines against the NCATS MIPE library collection: JIM3_ECACC cell viability assay (AID 1918963; also: nearly all actives have a fitted effect of over 35% in size)
Outline: as §2

[5] = Quantitative High-Throughput drug screen in 47 multiple myeloma cell lines against the NCATS MIPE library collection: JIM1_ECACC cell viability assay (AID 1918964)
Outline: (§3)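 Steps: seed 500 cells per well; pin-transfer MIPE 4.0 library; incubate 48 h at 37C, 5% CO2, humidified; add CellTiter-Glo, 5 min room temperature; read luminescence.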

[6] = Quantitative High-Throughput drug screen in 47 multiple myeloma cell lines against the NCATS MIPE library collection: INA6_PLB cell viability assay (AID 1918965; also: nearly all actives have a fitted effect of over 55% in size)
Outline: as §1

[7] = Quantitative High-Throughput drug screen in 47 multiple myeloma cell lines against the NCATS MIPE library collection: JJN3_DSMZ cell viability assay (AID 1918966; also: nearly all actives have a fitted effect of over 50% in size)
Outline: as §3

[8] = Quantitative High-Throughput drug screen in 47 multiple myeloma cell lines against the NCATS MIPE library collection: H1112_PLB cell viability assay (AID 1918967; also: nearly all actives have a fitted effect of over 30% in size)
Outline: as §3

[9] = Quantitative High-Throughput drug screen in 47 multiple myeloma cell lines against the NCATS MIPE library collection: Karpas25_ECACC cell viability assay (AID 1918968; also: nearly all actives have a fitted effect of over 35% in size)
Outline: as §3

[10] = Quantitative High-Throughput drug screen in 47 multiple myeloma cell lines against the NCATS MIPE library collection: KMS27_JCRB cell viability assay (AID 1918970); also: nearly all actives have a fitted effect of over 30% in size
Outline: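 Myeloma cells (500 per well) were exposed to MIPE 4.0 compounds for 48 h at 37 °C, 5% CO2; viability was read as ATP luminescence with CellTiter-Glo, normalized to DMSO-only (100%) and media-only (0%) wells.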

[11] = Quantitative High-Throughput drug screen in 47 multiple myeloma cell lines against the NCATS MIPE library collection: KMS12BM_JCRB cell viability assay (AID 1918971); also: nearly all actives have a fitted effect of over 35% in size
Outline: (§4)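 CellTiter-Glo luminescence (ATP) after 48 h compound exposure, 37C/5% CO2; 500 cells/well; MIPE 4.0 approved/investigational drugs pinned in; DMSO = 100%, media only = 0% viability.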

[12] = Quantitative High-Throughput drug screen in 47 multiple myeloma cell lines against the NCATS MIPE library collection: KMS12PE_JCRB cell viability assay (AID 1918972); also: nearly all actives have a fitted effect of over 30% in size
Outline: as §1

[13] = Quantitative High-Throughput drug screen in 47 multiple myeloma cell lines against the NCATS MIPE library collection: KMS20_JCRB cell viability assay (AID 1918973); also: nearly all actives have a fitted effect of over 45% in size
Outline: as §3

[14] = Quantitative High-Throughput drug screen in 47 multiple myeloma cell lines against the NCATS MIPE library collection: KMS21BM_JCRB cell viability assay (AID 1918974); settings: ATP luminescence, 48 h; viability: at 45.8 µM (top of the series) unless noted
Outline: as §3

[15] = Quantitative High-Throughput drug screen in 47 multiple myeloma cell lines against the NCATS MIPE library collection: KMS26_JCRB cell viability assay (AID 1918975); also: nearly all actives have a fitted effect of over 45% in size
Outline: as §4

[16] = Quantitative High-Throughput drug screen in 47 multiple myeloma cell lines against the NCATS MIPE library collection: MMM1_PLB cell viability assay (AID 1918976); also: nearly all actives have a fitted effect of over 35% in size
Outline: (§5)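 qHTS format: cells plated (500/well), pin-dosed with MIPE 4.0 compounds, kept 48 h at 37 °C. Readout was CellTiter-Glo luminescence, median RLU.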

[17] = Quantitative High-Throughput drug screen in 47 multiple myeloma cell lines against the NCATS MIPE library collection: MOLP8_DSMZ cell viability assay (AID 1918977); also: nearly all actives have a fitted effect of over 45% in size
Outline: as §5

[18] = Quantitative High-Throughput drug screen in 47 multiple myeloma cell lines against the NCATS MIPE library collection: NCIH929_DSMZ cell viability assay (AID 1918978); also: nearly all actives have a fitted effect of over 35% in size
Outline: as §5

[19] = Quantitative High-Throughput drug screen in 47 multiple myeloma cell lines against the NCATS MIPE library collection: OCIMY1_PLB cell viability assay (AID 1918979); also: nearly all actives have a fitted effect of over 35% in size
Outline: as §5

[20] = Quantitative High-Throughput drug screen in 47 multiple myeloma cell lines against the NCATS MIPE library collection: MM1S_ATCC cell viability assay (AID 1918980); also: nearly all actives have a fitted effect of over 45% in size
Outline: as §5

Measured: Potency
Potency is read from the fitted curve at half-maximal effect.

CNC(=O)c1nn(C)c2c1C(C)(C)Cc1cnc(Nc3ccc(N4CCN(C)CC4)cc3)nc1-2
active: [1] 935 nM | [2] 833 nM | [3] 1480 nM | [4] 3720 nM | [5] 743 nM | [6] 743 nM | [7] 4690 nM | [8] 4690 nM | [9] 2350 nM | [10] 662 nM | [11] 1660 nM | [12] 1050 nM | [13] 2960 nM | [14] 132 nM | [15] 13200 nM | [16] 11800 nM | [17] 1870 nM | [18] 2640 nM | [19] 5260 nM | [20] 1660 nM

NC(=O)Nc1cc(-c2cccc(F)c2)sc1C(=O)N[C@H]1CCCNC1
active: [1] 187 nM | [2] 83.3 nM | [3] 74.3 nM | [4] 469 nM | [5] 105 nM | [6] 59 nM | [7] 1320 nM | [9] 590 nM | [10] 590 nM | [11] 662 nM | [12] 469 nM | [13] 662 nM | [14] 235 nM | [15] 11800 nM | [16] 4690 nM | [17] 118 nM | [18] 2640 nM | [19] 4690 nM | [20] 132 nM

C=C1C(=CC=C2CCC[C@]3(C)[C@@H]([C@H](C)C=C[C@H](C)C(C)C)CC[C@@H]23)C[C@@H](O)C[C@@H]1O
active: [1] 469 nM | [2] 118 nM | [3] 9350 nM | [4] 7430 nM | [5] 526 nM | [6] 1480 nM | [7] 833 nM | [9] 935 nM | [10] 118 nM | [11] 1870 nM | [12] 662 nM | [14] 52.6 nM | [15] 2350 nM | [16] 5900 nM | [17] 7430 nM | [18] 935 nM | [19] 18700 nM | [20] 83.3 nM

CC(C)c1cnn2c(NCc3ccccc3)cc(N[C@@H](CO)[C@H](O)CO)nc12
active: [1] 166 nM | [2] 83.3 nM | [3] 148 nM | [4] 235 nM | [5] 132 nM | [6] 166 nM | [7] 132 nM | [8] 296 nM | [9] 235 nM | [10] 209 nM | [11] 332 nM | [12] 372 nM | [13] 235 nM | [15] 296 nM | [16] 332 nM | [17] 166 nM | [19] 418 nM | [20] 235 nM

COc1ccc(F)c(F)c1C(=O)c1cnc(NC2CCN(S(C)(=O)=O)CC2)nc1N
active: [1] 1870 nM | [2] 743 nM | [3] 1870 nM | [4] 1870 nM | [5] 1180 nM | [6] 1320 nM | [7] 1320 nM | [8] 1870 nM | [9] 1180 nM | [10] 1320 nM | [11] 1180 nM | [12] 1870 nM | [13] 2090 nM | [14] 296 nM | [16] 2640 nM | [18] 1870 nM | [19] 3720 nM | [20] 1660 nM

O=C(NC1CCNCC1)c1[nH]ncc1NC(=O)c1c(Cl)cccc1Cl
active: [1] 590 nM | [2] 187 nM | [3] 235 nM | [4] 526 nM | [5] 264 nM | [7] 187 nM | [8] 1050 nM | [9] 372 nM | [10] 526 nM | [11] 235 nM | [12] 935 nM | [13] 469 nM | [14] 118 nM | [15] 187 nM | [16] 418 nM | [17] 148 nM | [18] 418 nM | [19] 2640 nM | [20] 105 nM

CCCCOc1c(C(=O)c2c(F)cc(C)cc2F)cnc2n[nH]cc12
active: [1] 2350 nM | [2] 2350 nM | [3] 3720 nM | [4] 8330 nM | [5] 2960 nM | [6] 4180 nM | [7] 2350 nM | [8] 4690 nM | [9] 4690 nM | [10] 3720 nM | [11] 5260 nM | [13] 4180 nM | [15] 3720 nM | [16] 5260 nM | [17] 2960 nM | [18] 1320 nM

Cc1ccc(NC(=O)C2(c3ccc4c(c3)OC(F)(F)O4)CC2)nc1-c1cccc(C(=O)O)c1
active: [1] 59 nM | [2] 46.9 nM | [3] 66.2 nM | [4] 118 nM | [5] 41.8 nM | [6] 29.6 nM | [7] 148 nM | [8] 118 nM | [9] 33.2 nM | [10] 46.9 nM | [11] 29.6 nM | [12] 41.8 nM | [13] 83.3 nM | [14] 46.9 nM | [15] 59 nM | [16] 52.6 nM | [17] 20.9 nM | [18] 235 nM | [19] 187 nM
